Common to all, as to assay: DAPPL (digital affinity profiling via proximity ligation, sequencing); 10 mM Tris-HCl pH 7.5, 50 mM NaCl, 1 mM DTT, 4% glycerol, room temperature, 30 min; GST-TFs on glutathione beads, 16-mer random dsDNA library, 0.1% formaldehyde crosslink after washing; high values mean tight binding
For one assay, the target named is T1, FEV (Homo sapiens, UniProt Q99581 1-238).
T1 sequence: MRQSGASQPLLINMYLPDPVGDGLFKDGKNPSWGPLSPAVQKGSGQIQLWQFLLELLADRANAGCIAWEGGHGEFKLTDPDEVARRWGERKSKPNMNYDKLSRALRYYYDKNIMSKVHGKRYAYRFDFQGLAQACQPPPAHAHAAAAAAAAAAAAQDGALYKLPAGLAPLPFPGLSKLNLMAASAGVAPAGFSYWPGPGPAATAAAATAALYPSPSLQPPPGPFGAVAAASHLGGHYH
The note with it: protein: recombinant; tags: N-terminal GST; dsDNA, one strand shown. Put shortly:
(§1)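 Binding signal is each hexamer's read frequency for a factor divided by its frequency in the tag-only sample. The factors were GST-fused human transcription factors from yeast, captured on glutathione beads, DNA-barcoded and pooled with that sample. Pools were incubated with 200 nmole of a random double-stranded 16-mer DNA library in Tris/NaCl/DTT/glycerol buffer at room temperature for 30 min, then washed, crosslinked with 0.1% formaldehyde, proximity-ligated with BsaI/T4 ligase (1 h, 37 °C), PCR-amplified and sequenced on an Illumina NextSeq500.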

The next assay concerns the target ETV5 (Homo sapiens, UniProt P41161 1-510). As to conditions: protein: recombinant; tags: N-terminal GST; dsDNA, one strand shown. Put shortly:
as §1

The target of another assay is HSF1 (Homo sapiens, UniProt Q00613 1-529). As to conditions: protein: recombinant; tags: N-terminal GST; chain copies: 3; dsDNA, one strand shown. Put shortly: as §1
The next assay addresses T2, SPIC (Homo sapiens, UniProt Q8N5J4 1-248).
T2 sequence: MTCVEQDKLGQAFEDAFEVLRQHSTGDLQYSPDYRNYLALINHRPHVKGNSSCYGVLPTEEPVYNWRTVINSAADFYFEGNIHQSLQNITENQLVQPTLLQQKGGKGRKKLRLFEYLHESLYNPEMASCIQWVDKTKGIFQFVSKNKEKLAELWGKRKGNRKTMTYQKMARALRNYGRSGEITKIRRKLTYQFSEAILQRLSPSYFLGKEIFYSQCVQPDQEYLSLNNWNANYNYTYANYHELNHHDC
As to conditions: protein: recombinant; tags: N-terminal GST; dsDNA, one strand shown. Put shortly:
as §1

For a further assay, the target named is ELF4 (Homo sapiens, UniProt Q99607 1-663). The note with it: protein: recombinant; tags: N-terminal GST; dsDNA, one strand shown. A digest of the protocol: as §1
The next assay addresses T3, ELK4 (Homo sapiens, UniProt P28324-2 1-405).
T3 sequence: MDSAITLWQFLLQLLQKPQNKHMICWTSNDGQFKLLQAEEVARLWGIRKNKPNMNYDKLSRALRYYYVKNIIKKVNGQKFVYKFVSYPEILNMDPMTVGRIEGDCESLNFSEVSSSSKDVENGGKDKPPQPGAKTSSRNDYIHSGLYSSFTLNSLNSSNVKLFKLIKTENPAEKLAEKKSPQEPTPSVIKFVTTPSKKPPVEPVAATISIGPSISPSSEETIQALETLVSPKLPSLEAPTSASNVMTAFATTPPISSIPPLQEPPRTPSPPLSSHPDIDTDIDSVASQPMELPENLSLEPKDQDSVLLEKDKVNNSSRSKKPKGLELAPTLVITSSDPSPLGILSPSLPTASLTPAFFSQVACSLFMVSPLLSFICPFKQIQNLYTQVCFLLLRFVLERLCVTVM
The note with it: protein: recombinant; tags: N-terminal GST; dsDNA, one strand shown. A digest of the protocol:
as §1

The target of another assay is T4, ETV2 (Homo sapiens, UniProt O00321 1-342).
T4 sequence: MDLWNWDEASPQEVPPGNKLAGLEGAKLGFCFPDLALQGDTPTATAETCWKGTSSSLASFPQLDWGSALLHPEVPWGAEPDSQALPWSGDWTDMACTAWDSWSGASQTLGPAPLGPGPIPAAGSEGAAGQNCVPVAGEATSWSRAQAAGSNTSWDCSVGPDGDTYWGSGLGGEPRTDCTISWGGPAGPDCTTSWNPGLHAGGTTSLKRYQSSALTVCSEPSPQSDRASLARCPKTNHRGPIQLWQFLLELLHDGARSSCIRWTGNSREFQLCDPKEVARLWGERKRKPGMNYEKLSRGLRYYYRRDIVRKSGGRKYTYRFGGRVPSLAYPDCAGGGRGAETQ
The note with it: protein: recombinant; tags: N-terminal GST; dsDNA, one strand shown. Put shortly: as §1

The target in another assay is T5, ELF3 (Homo sapiens, UniProt P78545 1-371).
T5 sequence: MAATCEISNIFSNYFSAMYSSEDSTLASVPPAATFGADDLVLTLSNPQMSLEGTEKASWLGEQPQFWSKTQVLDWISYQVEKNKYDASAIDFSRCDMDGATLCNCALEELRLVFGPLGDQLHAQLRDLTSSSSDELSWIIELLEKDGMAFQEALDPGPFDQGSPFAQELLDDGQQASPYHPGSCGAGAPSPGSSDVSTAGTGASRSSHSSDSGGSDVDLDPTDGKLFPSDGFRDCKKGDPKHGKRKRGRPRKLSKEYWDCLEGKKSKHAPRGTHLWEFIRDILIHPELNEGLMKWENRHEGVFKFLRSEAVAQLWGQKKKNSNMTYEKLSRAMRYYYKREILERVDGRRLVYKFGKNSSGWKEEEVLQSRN
As to conditions: protein: recombinant; tags: N-terminal GST; dsDNA, one strand shown. A digest of the protocol:
as §1

In the next assay the target is CRX (Homo sapiens, UniProt O43186 1-299). As to conditions: protein: recombinant; tags: N-terminal GST; dsDNA, one strand shown. Put shortly:
as §1

A further assay deals with ETV1 (Homo sapiens, UniProt P50549 1-477). As to conditions: protein: recombinant; tags: N-terminal GST; dsDNA, one strand shown. Put shortly: as §1
In another assay the target is T6, ERF (Homo sapiens, UniProt P50548 1-548).
T6 sequence: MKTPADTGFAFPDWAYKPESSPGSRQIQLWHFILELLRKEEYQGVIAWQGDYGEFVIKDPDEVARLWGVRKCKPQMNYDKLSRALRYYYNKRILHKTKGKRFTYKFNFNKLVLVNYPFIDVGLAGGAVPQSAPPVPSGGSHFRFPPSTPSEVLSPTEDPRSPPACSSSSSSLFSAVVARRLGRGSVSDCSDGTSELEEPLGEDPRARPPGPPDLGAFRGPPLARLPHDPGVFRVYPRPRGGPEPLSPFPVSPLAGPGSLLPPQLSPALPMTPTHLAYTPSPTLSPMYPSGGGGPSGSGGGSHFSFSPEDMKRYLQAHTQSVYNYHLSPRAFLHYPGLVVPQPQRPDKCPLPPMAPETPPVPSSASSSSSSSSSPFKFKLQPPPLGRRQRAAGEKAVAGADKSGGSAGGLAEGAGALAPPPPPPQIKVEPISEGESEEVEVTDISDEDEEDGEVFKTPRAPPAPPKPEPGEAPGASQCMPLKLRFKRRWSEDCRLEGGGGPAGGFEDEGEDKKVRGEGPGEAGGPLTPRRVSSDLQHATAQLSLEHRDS
As to conditions: protein: recombinant; tags: N-terminal GST; dsDNA, one strand shown. Put shortly: as §1

The target in the next assay is T7, ETV3L (Homo sapiens, UniProt Q6ZN32 1-361).
T7 sequence: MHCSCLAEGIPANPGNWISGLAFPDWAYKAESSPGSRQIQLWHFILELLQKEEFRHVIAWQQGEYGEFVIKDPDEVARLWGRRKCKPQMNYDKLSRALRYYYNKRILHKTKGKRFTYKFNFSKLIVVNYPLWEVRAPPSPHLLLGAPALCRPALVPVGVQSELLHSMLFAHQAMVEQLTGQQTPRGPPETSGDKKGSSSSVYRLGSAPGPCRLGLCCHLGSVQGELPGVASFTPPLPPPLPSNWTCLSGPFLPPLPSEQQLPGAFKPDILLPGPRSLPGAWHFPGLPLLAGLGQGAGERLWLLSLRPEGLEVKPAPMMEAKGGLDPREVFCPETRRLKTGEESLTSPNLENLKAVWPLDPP
As to conditions: protein: recombinant; tags: N-terminal GST; dsDNA, one strand shown. A digest of the protocol: as §1

The target of another assay is T8, ETS2 (Homo sapiens, UniProt P15036 1-469).
T8 sequence: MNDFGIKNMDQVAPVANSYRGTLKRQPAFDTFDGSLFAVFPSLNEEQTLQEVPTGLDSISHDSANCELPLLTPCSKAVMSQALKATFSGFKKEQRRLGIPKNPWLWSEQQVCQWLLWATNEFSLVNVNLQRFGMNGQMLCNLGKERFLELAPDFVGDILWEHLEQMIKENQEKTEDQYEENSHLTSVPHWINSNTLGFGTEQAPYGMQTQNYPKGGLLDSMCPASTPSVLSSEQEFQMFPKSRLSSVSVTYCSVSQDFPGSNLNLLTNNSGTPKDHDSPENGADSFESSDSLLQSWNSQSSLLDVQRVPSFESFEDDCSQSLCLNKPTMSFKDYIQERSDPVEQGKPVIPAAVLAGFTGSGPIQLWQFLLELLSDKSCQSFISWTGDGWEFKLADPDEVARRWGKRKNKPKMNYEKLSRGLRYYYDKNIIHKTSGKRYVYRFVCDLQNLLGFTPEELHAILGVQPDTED
As to conditions: protein: recombinant; tags: N-terminal GST; dsDNA, one strand shown. Put shortly: as §1

The target in another assay is T9, SPDEF (Homo sapiens, UniProt O95238 1-335).
T9 sequence: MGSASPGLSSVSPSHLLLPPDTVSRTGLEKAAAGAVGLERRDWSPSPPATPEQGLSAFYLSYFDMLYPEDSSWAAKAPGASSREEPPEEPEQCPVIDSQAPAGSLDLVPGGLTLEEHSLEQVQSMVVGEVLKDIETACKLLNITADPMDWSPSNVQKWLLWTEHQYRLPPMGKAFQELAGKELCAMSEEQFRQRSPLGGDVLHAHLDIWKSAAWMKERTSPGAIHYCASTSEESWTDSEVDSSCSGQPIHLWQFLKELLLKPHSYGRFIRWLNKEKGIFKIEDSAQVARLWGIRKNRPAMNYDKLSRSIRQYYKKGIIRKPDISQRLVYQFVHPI
As to conditions: protein: recombinant; tags: N-terminal GST; dsDNA, one strand shown. Put shortly: as §1

For another assay, the target named is T10, ETV7 (Homo sapiens, UniProt Q9Y603 1-341).
T10 sequence: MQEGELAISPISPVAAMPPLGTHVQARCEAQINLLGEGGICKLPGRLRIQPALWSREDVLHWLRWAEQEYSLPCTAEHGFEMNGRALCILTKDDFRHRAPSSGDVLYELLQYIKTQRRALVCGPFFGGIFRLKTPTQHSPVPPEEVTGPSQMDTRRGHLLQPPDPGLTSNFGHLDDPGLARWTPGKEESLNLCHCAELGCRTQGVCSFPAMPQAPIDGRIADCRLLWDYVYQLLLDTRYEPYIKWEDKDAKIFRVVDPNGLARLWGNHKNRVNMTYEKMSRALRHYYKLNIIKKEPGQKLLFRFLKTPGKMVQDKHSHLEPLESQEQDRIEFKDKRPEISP
As to conditions: protein: recombinant; tags: N-terminal GST; dsDNA, one strand shown. Put shortly: as §1

The next assay concerns the target T11, ELF5 (Homo sapiens, UniProt Q9UKW6-2 1-255).
T11 sequence: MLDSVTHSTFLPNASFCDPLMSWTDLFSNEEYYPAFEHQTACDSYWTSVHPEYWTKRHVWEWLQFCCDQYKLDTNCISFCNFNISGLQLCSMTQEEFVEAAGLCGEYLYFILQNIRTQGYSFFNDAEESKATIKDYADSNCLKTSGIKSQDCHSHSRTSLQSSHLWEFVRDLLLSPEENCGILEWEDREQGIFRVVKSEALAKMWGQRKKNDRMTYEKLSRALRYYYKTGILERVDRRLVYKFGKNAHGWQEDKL
The note with it: protein: recombinant; tags: N-terminal GST; dsDNA, one strand shown. A digest of the protocol:
as §1

A further assay addresses T12, ETV3 (Homo sapiens, UniProt P41162-2 1-143).
T12 sequence: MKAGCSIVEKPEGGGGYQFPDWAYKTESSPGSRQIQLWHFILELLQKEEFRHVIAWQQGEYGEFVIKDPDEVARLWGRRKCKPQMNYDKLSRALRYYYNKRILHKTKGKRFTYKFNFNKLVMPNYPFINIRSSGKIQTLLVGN
The note with it: protein: recombinant; tags: N-terminal GST; dsDNA, one strand shown. Put shortly:
as §1

Another assay concerns the target ETV6 (Homo sapiens, UniProt P41212 1-452). The note with it: protein: recombinant; tags: N-terminal GST; dsDNA, one strand shown. Put shortly:
as §1

ETV1, sequence (P50549 whole entry): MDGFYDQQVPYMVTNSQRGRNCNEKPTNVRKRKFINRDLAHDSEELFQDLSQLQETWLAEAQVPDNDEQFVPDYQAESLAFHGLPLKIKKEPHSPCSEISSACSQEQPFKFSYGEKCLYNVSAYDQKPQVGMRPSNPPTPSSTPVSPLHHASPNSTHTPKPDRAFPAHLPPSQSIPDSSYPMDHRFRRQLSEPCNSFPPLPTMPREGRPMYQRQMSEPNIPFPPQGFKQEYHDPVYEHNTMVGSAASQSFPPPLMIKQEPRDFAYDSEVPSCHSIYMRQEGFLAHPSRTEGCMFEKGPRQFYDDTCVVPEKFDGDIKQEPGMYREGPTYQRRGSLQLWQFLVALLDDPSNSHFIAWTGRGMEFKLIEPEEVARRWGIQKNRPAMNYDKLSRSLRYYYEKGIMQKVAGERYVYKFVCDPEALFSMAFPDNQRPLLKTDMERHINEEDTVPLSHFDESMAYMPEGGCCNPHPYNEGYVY
ETV5, sequence (P41161 whole entry): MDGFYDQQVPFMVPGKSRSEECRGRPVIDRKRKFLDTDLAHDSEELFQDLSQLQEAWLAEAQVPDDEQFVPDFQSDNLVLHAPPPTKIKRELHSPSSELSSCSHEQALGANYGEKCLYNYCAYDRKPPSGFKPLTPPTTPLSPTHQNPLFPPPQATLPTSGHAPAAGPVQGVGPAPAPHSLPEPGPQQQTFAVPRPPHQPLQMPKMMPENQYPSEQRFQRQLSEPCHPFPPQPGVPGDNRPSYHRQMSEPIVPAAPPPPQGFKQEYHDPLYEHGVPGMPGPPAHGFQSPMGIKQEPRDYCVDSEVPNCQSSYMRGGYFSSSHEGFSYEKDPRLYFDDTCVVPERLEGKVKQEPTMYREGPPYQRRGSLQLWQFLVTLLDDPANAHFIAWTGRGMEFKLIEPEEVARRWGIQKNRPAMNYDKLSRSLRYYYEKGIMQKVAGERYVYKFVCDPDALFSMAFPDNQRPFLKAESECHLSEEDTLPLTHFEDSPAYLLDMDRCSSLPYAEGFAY
ELF4, sequence (Q99607 whole entry): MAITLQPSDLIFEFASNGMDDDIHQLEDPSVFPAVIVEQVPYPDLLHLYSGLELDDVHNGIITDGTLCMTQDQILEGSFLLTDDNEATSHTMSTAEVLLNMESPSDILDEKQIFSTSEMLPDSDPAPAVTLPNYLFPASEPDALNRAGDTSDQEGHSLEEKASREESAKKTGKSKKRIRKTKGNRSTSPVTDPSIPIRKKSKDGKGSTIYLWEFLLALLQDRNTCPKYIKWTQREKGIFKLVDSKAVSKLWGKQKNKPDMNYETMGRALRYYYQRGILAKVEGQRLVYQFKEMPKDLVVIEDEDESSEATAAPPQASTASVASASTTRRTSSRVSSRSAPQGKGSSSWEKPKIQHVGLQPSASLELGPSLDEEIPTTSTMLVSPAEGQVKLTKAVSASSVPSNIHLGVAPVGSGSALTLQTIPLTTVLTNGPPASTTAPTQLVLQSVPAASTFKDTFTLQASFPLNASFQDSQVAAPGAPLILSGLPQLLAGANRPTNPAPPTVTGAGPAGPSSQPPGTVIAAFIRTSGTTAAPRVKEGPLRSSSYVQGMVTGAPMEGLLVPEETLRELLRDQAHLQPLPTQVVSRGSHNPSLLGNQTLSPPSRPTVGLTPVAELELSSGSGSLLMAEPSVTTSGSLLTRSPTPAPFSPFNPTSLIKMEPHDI
ETV6, sequence (P41212 whole entry): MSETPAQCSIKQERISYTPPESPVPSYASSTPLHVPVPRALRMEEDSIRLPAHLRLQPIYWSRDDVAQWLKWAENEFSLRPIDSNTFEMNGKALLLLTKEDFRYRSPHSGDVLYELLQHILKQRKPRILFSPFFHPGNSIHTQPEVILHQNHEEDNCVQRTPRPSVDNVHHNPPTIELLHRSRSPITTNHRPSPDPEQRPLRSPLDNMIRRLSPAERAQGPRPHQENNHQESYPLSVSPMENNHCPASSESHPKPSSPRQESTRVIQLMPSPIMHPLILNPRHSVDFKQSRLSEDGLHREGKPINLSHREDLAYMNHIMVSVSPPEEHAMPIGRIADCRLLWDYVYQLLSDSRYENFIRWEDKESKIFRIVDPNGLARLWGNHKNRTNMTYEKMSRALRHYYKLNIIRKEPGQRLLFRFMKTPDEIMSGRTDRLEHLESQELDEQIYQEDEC
CRX, sequence (O43186 whole entry): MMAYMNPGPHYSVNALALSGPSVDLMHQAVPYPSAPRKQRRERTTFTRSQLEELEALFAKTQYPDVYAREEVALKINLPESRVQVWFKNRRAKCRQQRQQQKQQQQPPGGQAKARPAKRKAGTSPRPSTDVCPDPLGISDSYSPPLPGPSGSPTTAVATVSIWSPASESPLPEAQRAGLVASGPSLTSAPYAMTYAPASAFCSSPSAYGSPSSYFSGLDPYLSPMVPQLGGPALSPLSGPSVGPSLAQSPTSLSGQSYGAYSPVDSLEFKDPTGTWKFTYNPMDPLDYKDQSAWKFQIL
HSF1, sequence (Q00613 whole entry): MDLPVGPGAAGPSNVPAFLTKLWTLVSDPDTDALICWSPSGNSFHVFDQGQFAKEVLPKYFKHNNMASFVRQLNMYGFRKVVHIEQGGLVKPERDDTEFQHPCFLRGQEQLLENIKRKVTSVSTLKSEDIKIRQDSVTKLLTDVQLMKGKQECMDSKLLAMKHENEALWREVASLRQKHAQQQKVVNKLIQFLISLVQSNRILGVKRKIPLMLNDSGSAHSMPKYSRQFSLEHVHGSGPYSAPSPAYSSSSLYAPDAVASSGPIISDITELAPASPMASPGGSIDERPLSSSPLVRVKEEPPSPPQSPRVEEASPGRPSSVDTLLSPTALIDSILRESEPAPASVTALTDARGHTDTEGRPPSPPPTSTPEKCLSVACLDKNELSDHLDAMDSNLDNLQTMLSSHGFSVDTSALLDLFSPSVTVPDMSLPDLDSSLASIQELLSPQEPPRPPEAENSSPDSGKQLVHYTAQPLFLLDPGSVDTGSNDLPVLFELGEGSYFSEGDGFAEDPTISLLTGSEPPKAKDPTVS

For the sequence CGTAAT, the binding signal is 1.19 fold enrichment (6-mer frequency, TF over GST control) with FEV; 1.21 fold enrichment (6-mer frequency, TF over GST control) with ETV5; 1.5 fold enrichment (6-mer frequency, TF over GST control) with HSF1; 1.14 fold enrichment (6-mer frequency, TF over GST control) with SPIC; 1.22 fold enrichment (6-mer frequency, TF over GST control) with ELF4; 1.17 fold enrichment (6-mer frequency, TF over GST control) with ELK4. In addition, the binding signal with ETV2 was 1.17 fold enrichment (6-mer frequency, TF over GST control); with ELF3, 1.29 fold enrichment (6-mer frequency, TF over GST control); with CRX, 1.94 fold enrichment (6-mer frequency, TF over GST control); with ETV1 it was 1.24 fold enrichment (6-mer frequency, TF over GST control); in the assay with ERF it was 1.24 fold enrichment (6-mer frequency, TF over GST control); with ETV3L, 1.25 fold enrichment (6-mer frequency, TF over GST control). Further, the binding signal in the assay with ETS2 is 1.14 fold enrichment (6-mer frequency, TF over GST control); in the assay with SPDEF it was 1.19 fold enrichment (6-mer frequency, TF over GST control); with ETV7, 1.19 fold enrichment (6-mer frequency, TF over GST control); with ELF5, 1.2 fold enrichment (6-mer frequency, TF over GST control); with ETV3, 1.19 fold enrichment (6-mer frequency, TF over GST control); with ETV6, 1.2 fold enrichment (6-mer frequency, TF over GST control).

The values above are taken from PMC7862700, “An all-to-all approach to the identification of sequence-specific readers for epigenetic DNA modifications on cytosine”.
